In PubChem BioAssay (NCATS):
Where “and” joins values, the source holds several entries; their conditions need not be identical. Equal entries are not always repeated. Inconclusive results are not listed. Where a call stands in place of a potency, no number is given. More than one record can exist for a structure, and the calls need not agree. Calls of active or inactive are those of the source. Unless noted, the call rests on the fitted dose curve; in most records, active means well fitted curve in the direction sought with a large enough effect; inconclusive means small, poorly fitted or top-dose-only effect, or another doubt; inactive means no such curve, though single readings can be large; an effect the other way counts as inactive or inconclusive.

Assays:
[1] = P-glycoprotein substrates identified in KB-8-5-11 adenocarcinoma cell line, qHTS therapeutic library screen (AID 1346987); further: nearly all actives have a fitted effect of over 65% in size; further: potency means the concentration at half of the fitted maximal effect
In short: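 Compounds are pinned in dose-response onto KB-8-5-11 cells (500 cells/well, colchicine-free medium) and left 72 h at 37 degree C. CellTiter-Glo luminescence then yields AC50 values.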

[2] = NS1 protein of Zika virus - qHTS assay to identify small molecule inhibitors in human HEK 293 cells (AID 1347053); further: nearly all actives have a fitted effect of over 55% in size; further: potency means the concentration at half of the fitted maximal effect
In short: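 Read-out is a two-antibody TR-FRET for ZIKV NS1, normalized between uninfected cells and infected cells. Compound added 1 h before MR766 infection at MOI 0.5; human HEK 293 cells incubated 24 h, 37 C.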

[3] = qHTS for Inhibitors of the Functional Ribonucleoprotein Complex (vRNP) of Lassa (LASV) Arenavirus: LASV Primary Screen - GLuc reporter signal (AID 1347082; calls by dose curve; tested in HEK293 reporter line; further: nearly all actives have a fitted effect of over 60% in size; further: potency means the concentration at half of the fitted maximal effect)
[4] = qHTS for Inhibitors of the Functional Ribonucleoprotein Complex (vRNP) of Lassa (LASV) Arenavirus: Viability assay - alamar blue signal for LASV Primary Screen (AID 1347083; calls by dose curve; tested in HEK293 reporter line; further: nearly all actives have a fitted effect of over 80% in size; further: potency means the concentration at half of the fitted maximal effect)
[5] = qHTS for Inhibitors of the Functional Ribonucleoprotein Complex (vRNP) of Lymphocytic Choriomeningitis Arenaviruses (LCMV): Viability assay - alamar blue signal for LCMV Primary Screen (AID 1347085; calls by dose curve; tested in HEK293 reporter line; further: nearly all actives have a fitted effect of over 80% in size; further: potency means the concentration at half of the fitted maximal effect)
[6] = target: Nucleoprotein (Lymphocytic choriomeningitis virus (strain Armstrong)) (UniProt P09992); experiment: qHTS for Inhibitors of the Functional Ribonucleoprotein Complex (vRNP) of Lymphocytic Choriomeningitis Arenaviruses (LCMV): LCMV Primary Screen - GLuc reporter signal (AID 1347086; calls by dose curve; further: nearly all actives have a fitted effect of over 70% in size; further: potency means the concentration at half of the fitted maximal effect)
[7] = Natriuretic polypeptide receptor (hNpr1) antagonism - Pilot counterscreen GloSensor control cell line (AID 1347045; calls by dose curve; further: series mostly up to about 38 µM)
In short: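 Control counterscreen: luciferase cGMP-biosensor HEK293 cells (no Npr1) received compound for 30 min at room temperature after GloSensor substrate loading. Luminescence was measured before and 20 min after soluble guanylyl cyclase activation by 50 uM nitroprusside.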

[8] = target: Atrial natriuretic peptide receptor 1 (Homo sapiens) (UniProt P16066); experiment: Natriuretic polypeptide receptor (hNpr1) antagonism - Pilot screen (AID 1347049; calls by dose curve;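 further: agonist-evoked cGMP luminescence read 20 min after hNppA addition; series mostly up to about 58 µM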)
In short: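 cGMP-sensor HEK293/hNpr1 cells, 1500/well, plated overnight at 37C. 2% GloSensor reagent, 2 h RT. Compound (23 nL pin transfer) 30 min RT, baseline luminescence pre-read. 0.1 nM hNppA, 20 min RT, post-read.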

[9] = target: Atrial natriuretic peptide receptor 2 (Homo sapiens) (UniProt P20594); experiment: Natriuretic polypeptide receptor (hNpr2) antagonism - Pilot subtype selectivity assay (AID 1347050; calls by dose curve)
In short: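 Luminescence from a genetically encoded cGMP luciferase biosensor in hNpr2-expressing HEK293 cells is read before and 20 min after adding 1 nM hNppC. Test compounds, in interplate 1:5 titrations, are added 30-50 min ahead of the agonist.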

[10] = target: T1, Tyrosine-protein phosphatase non-receptor type substrate 1 (Homo sapiens) + Leukocyte surface antigen CD47 (Homo sapiens) (UniProt P78324+Q08722); experiment: CD47-SIRPalpha protein protein interaction - LANCE assay qHTS validation (AID 1347057; active means well fitted curve in the direction sought with a large enough effect in the signal ratio, with a control signal flat, not every such curve was filed as active; the % refers to the signal ratio; further: series mostly up to about 38 µM)
In short: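 Inhibition of soluble CD47/SIRPalpha ectodomain association by titrated compounds, measured as 665/615 nm time-resolved FRET ratio after sequential 30 min room-temperature incubations.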

[11] = target: T1, Tyrosine-protein phosphatase non-receptor type substrate 1 (Homo sapiens) + Leukocyte surface antigen CD47 (Homo sapiens); experiment: CD47-SIRPalpha protein protein interaction - HTRF assay qHTS validation (AID 1347058; active means well fitted curve in the direction sought with a large enough effect in the signal ratio, not every such curve was filed as active; the % refers to the signal ratio; further: series mostly up to about 38 µM)
In short: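 Soluble extracellular domains (6His-CD47, Avi-tag-biotinylated SIRPalpha) in PBS pH 7.4 with 0.05% IGEPAL CA-630. Compounds were preincubated 30 min at RT with CD47 and anti-His-Eu, then SIRPalpha and SAV-XL665 were added. TR-FRET 665/615 ratio.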

[12] = target: T1, Tyrosine-protein phosphatase non-receptor type substrate 1 (Homo sapiens) + Leukocyte surface antigen CD47 (Homo sapiens); experiment: CD47-SIRPalpha protein protein interaction - Alpha assay qHTS validation (AID 1347059);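 further: bead proximity luminescence from CD47 binding SIRPalpha after compound preincubation with SIRPalpha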
In short: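 SIRPalpha-biotin 25 nM + cpd, 30 min RT, dark; add CD47-His 12.5 nM, 30 min; add Ni-NTA/SAV beads 10 ug/mL, 30 min; AlphaScreen. Buffer PBS pH 7.4 + 0.05% IGEPAL CA-630. Non-biotinylated SIRPalpha as control inhibitor.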

[13] = target: Parathyroid hormone/parathyroid hormone-related peptide receptor (Homo sapiens) (UniProt Q03431); experiment: qHTS for PTHR1 Agonists: Optimization Screen against the NCGC LOPAC library (AID 1347079);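 further: GloSensor cAMP luminescence in HEK-293 GP2 cells expressing human PTHR1 with IBMX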
In short: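 HEK-293 GP2 cells, PTHR1 + GloSensor cAMP; 3000 cells/well, o/n. Luciferin + IBMX 0.5mM each (stock), 1 hr 37C. Cpd titration, 1 hr 37C. Lum after 15 min RT. Ctrl M-PTH(1-15) top 10uM.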

T1 sequence (P78324 whole entry, looked up, the tested form may be a part): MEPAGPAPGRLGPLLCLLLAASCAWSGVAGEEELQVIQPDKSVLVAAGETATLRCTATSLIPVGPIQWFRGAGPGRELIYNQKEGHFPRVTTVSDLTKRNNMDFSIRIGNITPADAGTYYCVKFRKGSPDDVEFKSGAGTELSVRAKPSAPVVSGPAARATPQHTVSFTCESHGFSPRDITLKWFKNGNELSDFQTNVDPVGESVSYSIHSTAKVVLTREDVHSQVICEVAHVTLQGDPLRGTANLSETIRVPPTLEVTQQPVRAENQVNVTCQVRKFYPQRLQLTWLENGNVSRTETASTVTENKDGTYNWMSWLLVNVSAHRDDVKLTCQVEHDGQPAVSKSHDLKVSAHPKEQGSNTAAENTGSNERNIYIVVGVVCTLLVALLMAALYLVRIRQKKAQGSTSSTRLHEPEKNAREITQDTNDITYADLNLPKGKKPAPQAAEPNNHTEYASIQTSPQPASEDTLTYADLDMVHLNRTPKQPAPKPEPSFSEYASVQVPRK
T1 sequence (Q08722 whole entry, looked up, the tested form may be a part): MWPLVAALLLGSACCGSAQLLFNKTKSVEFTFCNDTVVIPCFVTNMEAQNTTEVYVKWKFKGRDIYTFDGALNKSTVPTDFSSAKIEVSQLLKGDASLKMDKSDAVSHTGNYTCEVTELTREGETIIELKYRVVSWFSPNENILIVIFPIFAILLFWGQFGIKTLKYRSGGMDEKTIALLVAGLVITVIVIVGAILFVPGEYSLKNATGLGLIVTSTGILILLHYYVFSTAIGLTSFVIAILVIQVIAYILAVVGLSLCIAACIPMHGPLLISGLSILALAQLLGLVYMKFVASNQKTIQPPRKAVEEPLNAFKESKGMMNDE
Atrial natriuretic peptide receptor 1 (Homo sapiens), sequence (P16066 whole entry, looked up): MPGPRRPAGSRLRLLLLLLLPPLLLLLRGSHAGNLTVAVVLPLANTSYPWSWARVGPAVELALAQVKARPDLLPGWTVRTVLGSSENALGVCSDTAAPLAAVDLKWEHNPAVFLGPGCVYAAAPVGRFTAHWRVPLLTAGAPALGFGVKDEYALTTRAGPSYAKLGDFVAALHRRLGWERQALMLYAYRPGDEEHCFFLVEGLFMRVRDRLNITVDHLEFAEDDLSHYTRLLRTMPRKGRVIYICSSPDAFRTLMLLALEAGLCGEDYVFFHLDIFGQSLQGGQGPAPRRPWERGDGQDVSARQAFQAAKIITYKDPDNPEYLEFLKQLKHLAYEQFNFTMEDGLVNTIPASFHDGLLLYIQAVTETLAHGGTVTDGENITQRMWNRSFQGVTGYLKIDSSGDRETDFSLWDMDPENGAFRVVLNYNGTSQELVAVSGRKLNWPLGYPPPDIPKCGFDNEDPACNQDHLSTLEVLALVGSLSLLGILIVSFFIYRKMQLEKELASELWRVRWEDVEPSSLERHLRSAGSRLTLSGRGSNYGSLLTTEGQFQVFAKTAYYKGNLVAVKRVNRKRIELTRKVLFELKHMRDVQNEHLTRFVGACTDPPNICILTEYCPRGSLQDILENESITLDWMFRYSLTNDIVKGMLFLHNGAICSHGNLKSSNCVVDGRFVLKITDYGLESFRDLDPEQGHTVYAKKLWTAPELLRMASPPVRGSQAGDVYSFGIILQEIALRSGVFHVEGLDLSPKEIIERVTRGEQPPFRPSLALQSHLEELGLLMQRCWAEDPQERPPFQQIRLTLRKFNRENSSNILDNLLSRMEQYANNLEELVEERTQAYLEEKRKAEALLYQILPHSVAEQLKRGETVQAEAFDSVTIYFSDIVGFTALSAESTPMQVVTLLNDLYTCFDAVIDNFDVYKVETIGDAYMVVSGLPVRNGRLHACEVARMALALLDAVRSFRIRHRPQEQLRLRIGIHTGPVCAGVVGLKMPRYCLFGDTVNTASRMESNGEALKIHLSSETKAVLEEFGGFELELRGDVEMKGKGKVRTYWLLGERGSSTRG
Atrial natriuretic peptide receptor 2 (Homo sapiens), sequence (P20594 whole entry, looked up): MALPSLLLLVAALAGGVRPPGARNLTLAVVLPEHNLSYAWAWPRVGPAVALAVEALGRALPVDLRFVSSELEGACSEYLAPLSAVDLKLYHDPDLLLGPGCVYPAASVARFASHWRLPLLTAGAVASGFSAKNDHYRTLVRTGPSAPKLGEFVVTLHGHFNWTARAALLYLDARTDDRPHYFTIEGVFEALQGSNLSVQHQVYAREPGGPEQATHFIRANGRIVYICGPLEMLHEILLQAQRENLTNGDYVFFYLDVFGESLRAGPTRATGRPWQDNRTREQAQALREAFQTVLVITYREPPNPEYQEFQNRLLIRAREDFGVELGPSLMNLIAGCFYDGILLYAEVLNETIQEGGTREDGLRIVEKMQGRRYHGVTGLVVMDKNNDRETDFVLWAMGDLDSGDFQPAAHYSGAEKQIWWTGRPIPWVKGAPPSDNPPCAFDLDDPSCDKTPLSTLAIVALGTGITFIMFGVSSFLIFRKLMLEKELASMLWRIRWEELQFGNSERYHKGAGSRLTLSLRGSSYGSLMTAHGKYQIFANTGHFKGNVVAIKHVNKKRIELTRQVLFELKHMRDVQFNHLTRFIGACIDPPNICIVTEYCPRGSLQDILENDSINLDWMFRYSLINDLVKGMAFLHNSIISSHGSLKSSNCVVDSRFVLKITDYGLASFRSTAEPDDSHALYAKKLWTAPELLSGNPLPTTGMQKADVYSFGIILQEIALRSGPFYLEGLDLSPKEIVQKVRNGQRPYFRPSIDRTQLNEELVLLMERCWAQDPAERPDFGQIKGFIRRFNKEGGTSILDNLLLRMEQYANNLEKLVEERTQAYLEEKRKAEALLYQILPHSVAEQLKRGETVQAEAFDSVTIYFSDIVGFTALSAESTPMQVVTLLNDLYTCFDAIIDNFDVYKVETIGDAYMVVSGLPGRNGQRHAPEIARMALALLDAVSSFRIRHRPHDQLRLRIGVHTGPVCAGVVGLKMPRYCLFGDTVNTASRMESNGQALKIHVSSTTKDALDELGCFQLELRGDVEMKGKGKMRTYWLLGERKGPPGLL
Nucleoprotein (Lymphocytic choriomeningitis virus (strain Armstrong)), sequence (P09992 whole entry, looked up): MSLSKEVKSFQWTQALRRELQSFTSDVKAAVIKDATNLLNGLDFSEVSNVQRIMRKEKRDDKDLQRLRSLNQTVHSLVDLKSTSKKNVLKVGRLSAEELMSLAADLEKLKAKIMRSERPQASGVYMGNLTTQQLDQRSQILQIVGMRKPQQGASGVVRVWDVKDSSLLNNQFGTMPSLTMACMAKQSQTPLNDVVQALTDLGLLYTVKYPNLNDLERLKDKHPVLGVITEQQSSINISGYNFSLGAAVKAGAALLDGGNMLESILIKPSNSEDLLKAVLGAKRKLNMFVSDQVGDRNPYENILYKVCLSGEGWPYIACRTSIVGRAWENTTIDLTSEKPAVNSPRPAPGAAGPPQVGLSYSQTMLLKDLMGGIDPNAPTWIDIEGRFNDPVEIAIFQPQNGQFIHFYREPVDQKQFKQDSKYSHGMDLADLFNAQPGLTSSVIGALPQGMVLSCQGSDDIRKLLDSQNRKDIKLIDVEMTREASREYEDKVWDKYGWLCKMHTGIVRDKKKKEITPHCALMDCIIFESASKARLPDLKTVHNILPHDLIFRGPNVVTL
Parathyroid hormone/parathyroid hormone-related peptide receptor (Homo sapiens), sequence (Q03431 whole entry, looked up): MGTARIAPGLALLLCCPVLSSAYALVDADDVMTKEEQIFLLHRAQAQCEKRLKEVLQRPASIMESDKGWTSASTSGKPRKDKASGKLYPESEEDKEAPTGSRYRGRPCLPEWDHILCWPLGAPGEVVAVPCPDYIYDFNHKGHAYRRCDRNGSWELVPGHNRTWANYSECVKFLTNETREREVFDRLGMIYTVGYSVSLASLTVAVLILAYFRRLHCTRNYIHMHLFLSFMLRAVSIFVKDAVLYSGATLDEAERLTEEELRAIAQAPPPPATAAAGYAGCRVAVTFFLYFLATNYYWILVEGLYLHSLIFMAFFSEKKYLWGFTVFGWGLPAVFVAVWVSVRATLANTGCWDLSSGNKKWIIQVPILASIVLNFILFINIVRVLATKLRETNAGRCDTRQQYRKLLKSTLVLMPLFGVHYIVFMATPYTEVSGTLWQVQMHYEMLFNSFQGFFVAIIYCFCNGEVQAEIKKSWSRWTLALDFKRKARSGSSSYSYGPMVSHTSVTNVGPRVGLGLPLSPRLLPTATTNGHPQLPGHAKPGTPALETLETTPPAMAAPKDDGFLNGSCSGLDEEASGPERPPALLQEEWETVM

| Structure (SMILES) | Potency [1] | Potency [2] | Potency [3] | Potency [4] | Potency [5] | Potency [6] | Potency [7] | Potency [8] | Potency [9] | outcome [10] | outcome [11] | Potency [12] | outcome [13] |
| --- | --- | --- | --- | --- | --- | --- | --- | --- | --- | --- | --- | --- | --- |
| C[C@](O)(COc1ccc(C#N)cc1)C(=O)Nc1ccc(C#N)c(C(F)(F)F)c1 | inactive | inactive | inactive | 38.5 µM (active) | – | – | – | – | – | – | – | – | – |
| O=S(=O)(O)C(F)(F)C(F)(F)C(F)(F)C(F)(F)F | inactive | inactive | inactive | inactive | inactive | inactive | – | – | – | – | – | – | – |
| C[C@H]([C@H](O)CCC(C)(C)O)[C@H]1CC[C@@]2(O)C3=CC(=O)[C@@H]4C[C@@H](O)[C@@H](O)C[C@]4(C)[C@@H]3CC[C@]12C | inactive | inactive | inactive | inactive | inactive | inactive | – | – | – | – | – | – | – |
| CCCN1CCC[C@H](c2cccc(O)c2)C1 | inactive | – | inactive | inactive | inactive | inactive | inactive | inactive | inactive | inactive | inactive | inactive | inactive |
| Oc1ccc2c3c1O[C@H]1[C@@H](O)C=C[C@H]4[C@@H](C2)NCC[C@@]341 | inactive | inactive | inactive | inactive | inactive | inactive | – | – | – | – | – | – | – |
| O=S(=O)(O)C(F)(F)C(F)(F)C(F)(F)C(F)(F)C(F)(F)C(F)(F)C(F)(F)C(F)(F)F | inactive | inactive | inactive | inactive | inactive | inactive | – | – | – | – | – | – | – |
| O=S(=O)(CC1CS1)c1ccc(Oc2ccccc2)cc1 (stereo not drawn) | inactive | inactive | inactive | inactive | inactive | inactive | – | – | – | – | – | – | – |
| Cc1ccc(Cl)c(O)c1 | inactive | inactive | inactive | inactive | inactive | inactive | – | – | – | – | – | – | – |
| NC(=O)CN1CC(O)CC1=O (stereo not drawn) | inactive | inactive | inactive | inactive | inactive | inactive | inactive | – | inactive | inactive | inactive | inactive | inactive |
| S=C(NC1CCCCC1)N1CCC(c2cnc[nH]2)CC1 | inactive | inactive | inactive | inactive | inactive | inactive | – | inactive | inactive | inactive | inactive | inactive | inactive |
| CN[C@@H]1Cc2cccc3[nH]c(=O)n(c23)C1 | inactive | inactive | inactive | inactive | inactive | inactive | – | – | – | – | – | – | – |
| O=c1[nH]c2ccc(Cl)cc2c(N[C@@H]2CN3CCC2CC3)c1-c1nc2ccccc2[nH]1 | 1660 nM (active) | 52.6 nM (active) | 1220 nM (active) | 0.122 µM (active) | 217 nM (active) | 863 nM (active) | – | – | – | – | – | – | – |
| CC[C@@]1(O)C(=O)OCc2c1cc1n(c2=O)Cc2cc3ccccc3nc2-1 | 332 nM (active) | 11.8 nM (active) and inactive | inactive | 193 nM (active) and 199 nM (active) | – | inactive | inactive | inactive | inactive | inactive | – | inactive | inactive |
| CC(C)(O)C(=O)Nc1ccc([N+](=O)[O-])c(C(F)(F)F)c1 | inactive | inactive | – | – | – | – | – | – | – | – | – | – | – |
| COCC1(CO)C(=O)C2CCN1CC2 (stereo not drawn) | inactive | inactive | inactive | inactive | 12200 nM (active) | – | – | – | – | – | – | – | – |
| O=C(O)c1cc(Oc2ccc(C(F)(F)F)cc2Cl)ccc1[N+](=O)[O-] | inactive | inactive | inactive | inactive | inactive | inactive | – | – | – | – | – | – | – |
| O=C(O)CCCOc1ccc(Cl)cc1Cl | inactive | inactive | inactive | inactive | inactive | inactive | – | – | – | – | – | – | – |
| CC(C)(C)NC[C@H](O)c1ccc(O)cc1Cl | inactive | inactive | inactive | inactive | inactive | inactive | – | – | – | – | – | – | – |
| CCCCCCCCc1ccc(O)cc1 | inactive | inactive | inactive | inactive | inactive | inactive | – | – | – | – | – | – | – |
| CSCC[C@@H](NC(=O)[C@@H](Cc1ccccc1)NC(=O)CNC(=O)CNC(=O)[C@@H](N)Cc1ccc(O)cc1)C(=O)O | inactive | inactive | inactive | inactive | inactive | inactive | – | – | – | – | – | – | – |
| O=C1C=CC[C@@H]2[C@H]3CCCN4CCC[C@@H](CN12)[C@@H]34 | inactive | inactive | inactive | inactive | inactive | inactive | – | – | – | – | – | – | – |
| C1CCC(NC2CCCCC2)CC1 | inactive | inactive | inactive | inactive | inactive | inactive | – | – | – | – | – | – | – |
